For five compounds, composite z-score and z-score results are on record in PubChem BioAssay.

The subject of test [1] is Plasmodium falciparum Sir2 (PF13_0152, Sir2A). Description: Plasmodium falciparum Sir2A binding compounds – biochemical, small-molecule microarray, 635 nm fluorescence, primary screen (AID 1098).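 Further: score merges spot fluorescence intensity with its signal-to-noise ratio.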 Conditions: fluorescence 635 nm, higher = more signal.
The nature of test [2]: probe aDKK1 binding to arrayed compounds – biochemical, biotinylated probe, 635/667 nm fluorescence, primary screen (AID 1099).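 Further: score merges 667nm spot fluorescence with signal to noise across triplicate slides.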 Conditions: small-molecule microarray, higher = more signal.
Test [3] can be described thus: probe aCHRDL2 binding to arrayed compounds – biochemical, biotinylated probe, 635/667 nm fluorescence, primary screen (AID 1100). As to conditions: small-molecule microarray, higher = more signal.
The nature of test [4]: change in splice reporter luminescence, either direction, cell-based, HEK293, spliceosome inhibition project, primary screen (AID 1101).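 Further: HEK293 cells carrying a splicing-competent luciferase reporter gene; test concentration not given here.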 As to conditions: HEK293 splicing luciferase reporter, 24 h, higher = more signal, called active from +8 up or from −8 down. On the technique in general: A reporter such as luciferase makes a cellular process visible.
The target in test [5] is Fibroblast growth factor 10 (Homo sapiens) (UniProt O15520). Nature of the test: compounds binding fibroblast growth factor 10 – biochemical, small-molecule microarray, 635 nm fluorescence, primary screen (AID 1102). Conditions: FGF10 binding, fluorescence 635 nm, higher = more signal.
Test [6] relates to glycogen synthase kinase-3 (GSK3A per assay name; protocol says GSK3B). Nature of the test: compounds binding glycogen synthase kinase-3 – biochemical, small-molecule microarray, 635 nm fluorescence, GSK3A, primary screen (AID 1103). Further: the record names both GSK3A and GSK3B. Conditions: fluorescence 635 nm, higher = more signal.
Test [7] has as its target Epidermal growth factor receptor (Homo sapiens) (UniProt P00533). Nature of the test: compounds binding epidermal growth factor receptor – biochemical, small-molecule microarray, 635 nm fluorescence, primary screen (AID 1104).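 Further: score merges 667 nm emission intensity with spot signal to noise over triplicate slides.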 As to conditions: EGFR binding, higher = more signal.
Test [8] has as its target Follistatin-related protein 3 (Homo sapiens) (UniProt O95633). Nature of the test: compounds binding follistatin-related protein 3 – biochemical, small-molecule microarray, 635 nm fluorescence, primary screen (AID 1105).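 Further: score merges emission near 667 nm and signal to noise per printed spot across three slides.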 Conditions: FSTL3 binding, higher = more signal.
In test [9] the target is Dickkopf-related protein 1 (Homo sapiens) (UniProt O94907). Description: small molecules binding DKK1 protein – biochemical, small-molecule microarray, 635 nm fluorescence scan, primary screen (AID 1106).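 Further: score merges emission near 667 nm with signal to noise over three replicate slides.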 As to conditions: higher = more signal.
Test [10] deals with Inhibin beta A chain (activin A). Nature of the test: small molecules binding activin A – biochemical, small-molecule microarray, 635 nm fluorescence scan, primary screen (AID 1107).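 Further: mouse activin A protein probed at 4.33 µg/mL on printed slides; score merges bound-protein fluorescence near 667 nm with spot signal-to-noise.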 As to conditions: INHBA, higher = more signal.
Test [11] concerns Human papillomavirus type 1a protein E7 (residues 44-93). Nature of the test: small molecules binding HPV E7 44-93 – biochemical, small-molecule microarray, residues 44-93, 635 nm fluorescence, primary screen (AID 1108).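 Further: E7 fragment applied at 1 µg/mL in TBST for 1 h at 4 C; score combines spot fluorescence with its signal to noise ratio.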 As to conditions: fluorescence 635 nm, higher = more signal.
Test [12] is described as follows: hepatitis C replication reporter changes, two-sided – Huh7 cells, luciferase reporter, HCV replication inhibitor project, primary screen (AID 1109).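 Further: huh7 hepatoma cells harbouring a luciferase neomycin HCV replicon reporter; luciferase luminescence as measure of HCV replicon replication; test concentration not given here.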 As to conditions: Huh7 HCV replicon luciferase reporter, 48 h; higher = more signal.
The target in test [13] is Left-right determination factor 2 (Homo sapiens) (UniProt O00292). Nature of the test: small molecules binding LEFTY2 protein – biochemical, small-molecule microarray, 635 nm fluorescence scan, primary screen (AID 1110). As to conditions: higher = more signal.
Test [14] addresses Calmodulin-1 (Homo sapiens) (UniProt P0DP23). Description: small molecules binding calmodulin-1 with EGTA – biochemical, small-molecule microarray, Cy5-labelled CALM1, profiling panel (AID 1111).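 Further: labelled calmodulin applied in Tris saline Tween buffer holding calcium plus EGTA and DTT.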 Conditions: Cy5-CALM1 binding fluorescence, higher = more signal.
Test [15] shares this target. Nature of the test: small molecules binding Ca-loaded calmodulin-1 – biochemical, small-molecule microarray, Cy5-labelled CALM1, plus calcium, artefact control for SMM control-protein annotation, profiling panel (AID 1112).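 Further: score merges spot fluorescence with signal to noise from triplicate slides.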 Conditions: Cy5-CALM1 binding fluorescence, higher = more signal.
Test [16] is described as follows: probe aWnt5a binding to arrayed compounds – biochemical, biotinylated probe, 635/667 nm fluorescence, primary screen (AID 1113).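 Further: score merges 667 nm fluorescence intensity with signal-to-noise per printed feature.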 As to conditions: small-molecule microarray, higher = more signal.
The nature of test [17]: probe aShh binding to arrayed compounds – biochemical, biotinylated probe, 635/667 nm fluorescence, primary screen (AID 1114).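 Further: probe is biotin-labelled aShh protein from a stem cell growth factor screen; measures binding of labelled protein to compounds printed on the slide; score merges feature fluorescence at 667 nm with signal-to-noise.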 Conditions: small-molecule microarray, higher = more signal.
Test [18] in a line: probe aNog binding to arrayed compounds – biochemical, biotinylated probe, 635/667 nm fluorescence, primary screen (AID 1115).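 Further: probe is biotinylated aNog protein used at 0.15 µg/mL for 1 h at 4 C; z-score combines 667 nm fluorescence of each spot with its signal to noise.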 As to conditions: small-molecule microarray, higher = more signal.
For test [19], the target named is Torsin-1A-interacting protein 1 (Homo sapiens) (UniProt Q5JTV8). Nature of the test: compound microarray binding of lysate hLAP1 – cell lysate, small-molecule microarray, COS7 lysate, 635/667 nm fluorescence, primary screen (AID 1116). As to conditions: 635 nm fluorescence, higher = more signal.
The target in test [20] is Alpha-bungarotoxin (Bungarus multicinctus) (UniProt P60615). Description: compounds binding labelled alpha-BTX control protein – biochemical, small-molecule microarray, Alexa647 label, 635/667 nm fluorescence, artefact control for SMM control protein annotation, profiling panel (AID 1117). As to conditions: alpha-BTX-A647 binding fluorescence, higher = more signal.

Activity calls are given as the source filed them.

Chain of Alpha-bungarotoxin (Bungarus multicinctus) (P60615 whole entry, looked up): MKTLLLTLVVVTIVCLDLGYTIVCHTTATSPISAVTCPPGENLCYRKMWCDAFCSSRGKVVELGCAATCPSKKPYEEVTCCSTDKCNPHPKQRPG
Chain of Follistatin-related protein 3 (Homo sapiens) (O95633 whole entry, looked up): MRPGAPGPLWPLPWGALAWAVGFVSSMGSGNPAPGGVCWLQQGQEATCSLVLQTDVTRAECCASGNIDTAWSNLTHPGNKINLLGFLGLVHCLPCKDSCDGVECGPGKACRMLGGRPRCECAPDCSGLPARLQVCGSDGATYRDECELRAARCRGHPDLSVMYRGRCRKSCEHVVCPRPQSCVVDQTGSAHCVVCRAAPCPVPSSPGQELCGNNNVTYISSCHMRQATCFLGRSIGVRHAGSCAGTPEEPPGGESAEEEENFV
Chain of Dickkopf-related protein 1 (Homo sapiens) (O94907 whole entry, looked up): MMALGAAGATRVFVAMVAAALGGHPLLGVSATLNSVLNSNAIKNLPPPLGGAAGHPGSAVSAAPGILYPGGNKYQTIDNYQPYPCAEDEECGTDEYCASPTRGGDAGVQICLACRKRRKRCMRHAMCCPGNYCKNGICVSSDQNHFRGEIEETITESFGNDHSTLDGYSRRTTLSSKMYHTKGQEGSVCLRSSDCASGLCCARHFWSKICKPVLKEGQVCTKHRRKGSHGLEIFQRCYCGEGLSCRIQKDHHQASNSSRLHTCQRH
Chain of Epidermal growth factor receptor (Homo sapiens) (P00533 whole entry, looked up): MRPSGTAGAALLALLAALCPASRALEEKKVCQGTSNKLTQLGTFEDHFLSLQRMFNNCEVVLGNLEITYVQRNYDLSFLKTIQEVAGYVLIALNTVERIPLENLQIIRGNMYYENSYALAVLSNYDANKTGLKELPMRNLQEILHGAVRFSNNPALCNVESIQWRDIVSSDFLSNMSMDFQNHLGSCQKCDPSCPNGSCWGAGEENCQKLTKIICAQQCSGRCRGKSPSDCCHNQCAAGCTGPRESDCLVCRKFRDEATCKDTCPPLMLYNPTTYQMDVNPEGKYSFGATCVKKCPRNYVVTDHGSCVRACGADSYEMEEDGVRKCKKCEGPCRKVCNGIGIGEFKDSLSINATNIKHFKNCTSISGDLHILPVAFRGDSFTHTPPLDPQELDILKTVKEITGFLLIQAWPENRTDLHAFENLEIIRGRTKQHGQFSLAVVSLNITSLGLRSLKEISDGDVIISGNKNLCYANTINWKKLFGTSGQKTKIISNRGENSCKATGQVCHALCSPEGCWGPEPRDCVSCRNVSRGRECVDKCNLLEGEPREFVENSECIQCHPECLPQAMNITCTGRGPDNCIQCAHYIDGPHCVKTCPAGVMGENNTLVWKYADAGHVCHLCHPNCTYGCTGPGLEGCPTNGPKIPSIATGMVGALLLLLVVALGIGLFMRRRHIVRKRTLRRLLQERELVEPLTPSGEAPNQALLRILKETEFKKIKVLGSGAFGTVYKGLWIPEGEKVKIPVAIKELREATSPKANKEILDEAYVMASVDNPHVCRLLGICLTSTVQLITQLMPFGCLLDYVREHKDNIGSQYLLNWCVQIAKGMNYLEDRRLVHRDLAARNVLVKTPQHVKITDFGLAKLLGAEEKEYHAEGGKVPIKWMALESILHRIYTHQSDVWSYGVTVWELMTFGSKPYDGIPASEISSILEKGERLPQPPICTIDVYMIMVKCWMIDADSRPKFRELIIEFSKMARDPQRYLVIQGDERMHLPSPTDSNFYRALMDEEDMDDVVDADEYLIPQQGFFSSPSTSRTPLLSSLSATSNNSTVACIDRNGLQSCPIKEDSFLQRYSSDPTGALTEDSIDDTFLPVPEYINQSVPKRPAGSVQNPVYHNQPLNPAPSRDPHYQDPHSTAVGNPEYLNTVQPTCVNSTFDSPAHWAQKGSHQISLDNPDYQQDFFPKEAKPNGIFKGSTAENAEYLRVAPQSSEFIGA
Chain of Left-right determination factor 2 (Homo sapiens) (O00292 whole entry, looked up): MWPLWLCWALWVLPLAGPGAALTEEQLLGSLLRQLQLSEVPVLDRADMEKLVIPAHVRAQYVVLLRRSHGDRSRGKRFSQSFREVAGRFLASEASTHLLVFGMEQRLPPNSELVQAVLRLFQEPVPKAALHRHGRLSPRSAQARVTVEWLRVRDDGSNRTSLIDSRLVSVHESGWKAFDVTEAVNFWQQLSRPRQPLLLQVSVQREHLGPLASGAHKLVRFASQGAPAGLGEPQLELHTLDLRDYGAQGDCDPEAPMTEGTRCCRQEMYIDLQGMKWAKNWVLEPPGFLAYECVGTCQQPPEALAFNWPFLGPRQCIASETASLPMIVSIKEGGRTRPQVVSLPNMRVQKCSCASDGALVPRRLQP
Chain of Fibroblast growth factor 10 (Homo sapiens) (O15520 whole entry, looked up): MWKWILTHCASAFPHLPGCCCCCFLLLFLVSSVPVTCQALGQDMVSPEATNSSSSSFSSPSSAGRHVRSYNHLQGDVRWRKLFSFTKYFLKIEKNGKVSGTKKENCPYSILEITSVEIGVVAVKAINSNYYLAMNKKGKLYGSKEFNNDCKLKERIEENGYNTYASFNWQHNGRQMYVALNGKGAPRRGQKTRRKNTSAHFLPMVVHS
Chain of Torsin-1A-interacting protein 1 (Homo sapiens) (Q5JTV8 whole entry, looked up): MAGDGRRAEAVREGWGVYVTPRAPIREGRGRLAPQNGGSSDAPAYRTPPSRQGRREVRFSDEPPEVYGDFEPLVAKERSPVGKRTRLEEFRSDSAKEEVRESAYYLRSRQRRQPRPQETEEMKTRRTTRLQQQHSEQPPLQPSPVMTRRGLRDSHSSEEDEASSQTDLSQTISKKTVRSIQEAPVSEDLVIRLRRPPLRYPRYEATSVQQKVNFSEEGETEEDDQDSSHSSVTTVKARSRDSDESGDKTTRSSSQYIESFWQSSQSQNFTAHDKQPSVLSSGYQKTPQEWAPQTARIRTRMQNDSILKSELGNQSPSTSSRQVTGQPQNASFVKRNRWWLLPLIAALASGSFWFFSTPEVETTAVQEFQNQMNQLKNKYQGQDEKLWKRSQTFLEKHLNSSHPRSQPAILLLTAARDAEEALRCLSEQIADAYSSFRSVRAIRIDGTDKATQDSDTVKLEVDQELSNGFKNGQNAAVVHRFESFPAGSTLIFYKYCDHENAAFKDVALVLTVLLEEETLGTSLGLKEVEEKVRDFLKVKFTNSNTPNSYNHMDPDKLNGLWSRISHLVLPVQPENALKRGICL

Regarding `CC=CC(O)C1C=CC2C(=O)NC(=O)C2N1Nc1ccccn1` (stereo not given), the composite z-score in [1] is 0.733; in test [2] it was -0.0419; in test [3], -0.185; in test [5] it was 0.22; in test [6], 0.717; in test [7], 0.673. The composite z-score was 0.6 in [8]; 0.697 in [9]; 1.25 in test [10]; 0.434 in test [11]; 0.44 in [13]; -0.242 in [14]. Moreover, the composite z-score was -1.1 in [15]; -0.254 in [16]; -0.0211 in test [17]; 0.342 in test [18]; 0.372 in test [19]; 0.439 in test [20]. Also, the z-score is 1.12 (inactive) in test [4] and 0.634 in test [12].

Take `COC(=O)[C@@]1(Cc2ccc(F)cc2)[C@H]2c3cc(C(=O)N4CCCC4)n(CC4CC4)c3C[C@H]2CN1C(=O)c1ccccc1`: the composite z-score was determined as 1.4 in [1]; 1.15 in test [2]; 1.3 in test [3]; 0.692 in [5]; 0.621 in [6]; 0.915 in [7]. Also, the composite z-score is 0.466 in test [8]; 0.0587 in test [9]; 0.789 in test [10]; 1.39 in test [11]; 1.29 in test [13]; 2.43 in test [14]. Moreover, the composite z-score in [15] was 0.701; in test [16], 0.0139; in [17], 0.184; in [18] it was 1.96; in test [19], 1.22; in [20] it was 1.33. Moreover, the z-score is -0.761 (inactive) in test [4] and -1.94 in test [12].

On to `O=C1C2C=CC(C(O)C=Cc3ccc([N+](=O)[O-])cc3)N(Nc3ccccc3)C2C(=O)N1c1ccccc1` (stereo not given), for which the composite z-score in [1] was 1.37; in [2] it was -0.0814; in test [3] it was 0.689; in test [5], 1.07; in [6], 1.16; in test [7], 0.244. Besides, the composite z-score worked out at 1.31 in [8]; 0.419 in [9]; 1.06 in test [10]; 1.36 in [11]; 0.0857 in test [13]; 1.37 in test [14]. The composite z-score in [15] was -0.0507; in [16], 0.0037; in [17], -0.0866; in test [18], -0.397; in test [19], 0.568; in test [20], 0.742. The z-score in test [4] is 0.649 (inactive); in test [12], -0.486.

For the compound `CC1(C)C(=O)C(c2ccccc2)=C2CN3C(=O)N(CCc4ccccc4)C(=O)C3(Cc3ccc(C(F)(F)F)cc3)C=C21` (stereo not given), the composite z-score in [1] is 0.9; in [2], 1.01; in test [3], 1.12; in test [5] it was 0.472; in test [6], 0.288; in [7] it was -0.0744. For the same compound, the composite z-score was 0.717 in test [8]; -1.01 in test [9]; 0.721 in test [10]; 1.19 in test [11]; -0.668 in test [13]; 1.36 in test [14]. Further, the composite z-score is 0.858 in [15]; 0.0226 in [16]; 1.05 in test [17]; 1.8 in test [18]; 0.393 in [19]; 0.234 in test [20]. Moreover, the z-score is 0.701 (inactive) in test [4] and -1.66 in test [12].

Turning to `CCOC(=O)C[C@H]1[C@H](OC(=O)c2cc3ccccc3oc2=O)[C@@H](NC(=O)c2ccc3ccccc3c2)c2cc(OCCCO)ccc2N1C(=O)Cc1ccc(OC)cc1`, the composite z-score in [1] is 0.571; in test [2], -0.0385; in [3] it was -0.0886; in test [5], 0.576; in test [6] it was 0.162; in test [7], 0.34. The composite z-score in [8] came to 1.18; in test [9] it was 0.427; in test [10], 0.237; in test [11], 1.16; in [13], 0.763; in test [14], 0.31. Moreover, the composite z-score in test [15] was -0.239; in test [16] it was -0.0648; in test [17], 0.0588; in test [18] it was -0.0047; in [19], 0.546; in test [20] it was 0.259. Moreover, the z-score in test [4] was -0.239 (inactive); in test [12] it was -1.6.
